Results filed as inconclusive are left out. Entries that show only a call come without a potency. The source made the active and inactive calls. Calls come from the whole dose curve; as a rule, active = well fitted inhibition curve with a large enough effect in the repeat runs; inconclusive = weak or mixed curves, or effect the other way; inactive = no such curve, though single readings can be large or run the other way.
The molecules below were run against Androgen receptor (Homo sapiens) (UniProt P10275) (assay: qHTS assay to identify small molecule antagonists of the androgen receptor (AR) signaling pathway using the MDA cell line (AID 743042; note: nearly all actives have a fitted effect of over 55% in size)). Conditions: MDA-kb2 AR-luc, MMTV luciferase, R1881 antagonist, 16 h; series mostly up to 70.3 µM.
Procedure, shortened: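 MDA-kb2 breast carcinoma cells carrying MMTV-luciferase (AR/GR responsive) were co-treated with compounds and the agonist R1881 for 16 h at 37C. Inhibition read as ONE-Glo luminescence; CellTiter-Fluor fluorescence measured in parallel for cytotoxicity.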

Sequence of Androgen receptor (Homo sapiens) (P10275 whole entry, looked up): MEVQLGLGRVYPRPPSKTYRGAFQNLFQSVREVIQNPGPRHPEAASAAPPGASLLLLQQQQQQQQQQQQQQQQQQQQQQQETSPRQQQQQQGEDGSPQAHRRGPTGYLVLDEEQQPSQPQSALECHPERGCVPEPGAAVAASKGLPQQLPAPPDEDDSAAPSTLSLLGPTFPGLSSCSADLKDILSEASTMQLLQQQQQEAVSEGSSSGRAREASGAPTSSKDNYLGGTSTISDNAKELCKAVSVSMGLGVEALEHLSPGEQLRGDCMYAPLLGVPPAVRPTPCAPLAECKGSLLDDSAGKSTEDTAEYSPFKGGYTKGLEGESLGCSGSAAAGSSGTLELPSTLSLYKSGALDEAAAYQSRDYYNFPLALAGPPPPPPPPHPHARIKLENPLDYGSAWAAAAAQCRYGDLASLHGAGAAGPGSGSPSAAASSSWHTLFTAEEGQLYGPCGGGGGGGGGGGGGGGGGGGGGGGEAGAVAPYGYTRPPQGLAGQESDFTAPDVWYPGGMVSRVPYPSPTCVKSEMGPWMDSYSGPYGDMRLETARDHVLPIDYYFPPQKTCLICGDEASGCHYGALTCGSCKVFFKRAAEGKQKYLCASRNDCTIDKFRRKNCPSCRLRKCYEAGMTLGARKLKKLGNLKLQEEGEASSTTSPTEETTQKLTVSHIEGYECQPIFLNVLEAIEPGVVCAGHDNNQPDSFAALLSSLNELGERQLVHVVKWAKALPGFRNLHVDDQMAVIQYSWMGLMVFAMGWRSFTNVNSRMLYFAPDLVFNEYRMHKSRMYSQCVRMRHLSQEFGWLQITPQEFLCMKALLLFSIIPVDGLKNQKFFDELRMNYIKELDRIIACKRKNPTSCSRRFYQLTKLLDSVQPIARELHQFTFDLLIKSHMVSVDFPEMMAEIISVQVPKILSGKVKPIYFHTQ

Row | Structure (SMILES) | Potency
1 | C=C(C)C(=O)OCCOc1ccccc1 | inactive
2 | CC[C@]12CCCN3CCc4c(n(c5ccccc45)C(=O)C1)[C@@H]32 | inactive
3 | COc1ccc(C(C)=O)cc1 | inactive
4 | O=C(c1ccc(O)cc1)c1ccc(O)cc1 | inactive
5 | CCCCOC(O)CC (configuration not stated) | inactive
6 | O=C(CCN1CCN2CCCC2C1)N1c2ccccc2Sc2ccc(Cl)cc21 (configuration not stated) | inactive
7 | CC(C)CCCC(C)CCO (configuration not stated) | inactive
